High-throughput results deposited in PubChem by several laboratories.
CYP2C19 inhib – inhibitors of human CYP2C19; P33261; CYP2C19 Supersomes, luciferin-H EGE luminescence, 30 min; inhibition, % at 5 µM; actives 21% (n = 96,000); AID 778;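 active = CYP2C19 inhibition above a set limit at 5 µM in the primary screen, cut at about 50% in these data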;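 note: plate controls were negative control wells for no effect and 2.5 mM tranylcypromine positive control for full effect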
CYP2C9 activ – increases human cytochrome P450 2C9 activity. recombinant CYP2C9, luciferin-H conversion, luminescence; stronger effect = higher value; factor 1 = untreated enzyme, 0 = blocked. P11712. actives 1.4% (n = 96,000). AID 1024. activation factor at 5 µM;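 active = activation factor of 2 or more for CYP2C9 at a 5 µM dose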;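 note: 0 = sulfaphenazole-blocked wells and 1 = vehicle-only wells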
Target sequence (P11712 whole entry, looked up): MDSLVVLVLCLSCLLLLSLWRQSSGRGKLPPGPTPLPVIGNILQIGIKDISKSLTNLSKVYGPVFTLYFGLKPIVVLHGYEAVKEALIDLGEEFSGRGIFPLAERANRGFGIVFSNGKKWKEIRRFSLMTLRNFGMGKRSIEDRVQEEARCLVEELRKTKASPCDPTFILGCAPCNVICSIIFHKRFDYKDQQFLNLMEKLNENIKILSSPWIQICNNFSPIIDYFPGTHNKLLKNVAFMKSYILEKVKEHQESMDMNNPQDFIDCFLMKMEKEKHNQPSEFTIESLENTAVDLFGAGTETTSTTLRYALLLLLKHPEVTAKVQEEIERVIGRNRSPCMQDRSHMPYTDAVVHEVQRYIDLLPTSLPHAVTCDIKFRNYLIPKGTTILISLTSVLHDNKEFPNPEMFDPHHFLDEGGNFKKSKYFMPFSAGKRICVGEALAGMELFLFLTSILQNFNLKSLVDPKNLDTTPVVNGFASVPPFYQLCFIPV
CYP2C9 inh – inhibitors of human CYP2C9; P11712; CYP2C9 Supersomes, luciferin-H conversion, luminescence; inhibition, % at 5 µM; actives 20% (n = 96,000);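 active = blocking of liver enzyme CYP2C9 beyond about 50% at 5 µM, limit read from the data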
sEH activator – increases human soluble epoxide hydrolase activity. actives 0.04% (n = 91,000). P34913. activation, % at 2 µM. purified human sEH enzymatic activity, activator screen; in the data active = activation above about 37%
sEH inhibitor – soluble epoxide hydrolase (human) inhibition. recombinant human sEH enzymatic activity assay. inhibition, % at 2 µM. actives 0.34% (n = 91,000). AID 707. P34913; in the data active = inhibition above about 80%
CYP2C19 activ – increases human CYP2C19 enzyme activity; recombinant CYP2C19, luciferin-H EGE luminescence; stronger effect = higher value; 0 = fully inhibited enzyme, 1 = untreated enzyme; P33261; 96,000 tested, under 10 active; activation factor at 5 µM;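 active = activation factor of at least 2 at 5 µM in the primary screen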;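 note: 0 = wells with 2.5 mM tranylcypromine and 1 = vehicle-only wells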
* = called active by the depositor; . = no result given. Compounds with a hit are over-represented: about 27% of the library has one in this group of screens.

SMILES | CYP2C19 inhib | CYP2C9 activ | CYP2C9 inh | sEH activator | sEH inhibitor | CYP2C19 activ
COc1ccccc1OCCc1nnc(N)s1 | -33.4 | 1.4 | -43.9 | -1.2 | 1.4 | 1.3
CCOc1ccc2c(=O)c(Oc3ccccc3OCC)coc2c1 | 73.6* | 2.1* | -105.3 | -5.0 | 0.8 | 0.3
CC1(C)Cc2c(C#N)c(NCCc3ccccc3)nc(-c3ccco3)c2CO1 | 11.8 | 0.3 | 70.1* | . | . | 0.9
O=C(c1ccc(Cn2cc([N+](=O)[O-])cn2)o1)N1N=C(C(F)F)CC1(O)C(F)F (stereo not given) | 37.6 | 0.4 | 61.9* | 7.5 | -5.6 | 0.6
Cc1ccc(N2C(N)=C(C#N)C(c3ccsc3)C3=C2CC(C)(C)CC3=O)cc1 (stereo not given) | 42.8 | 0.2 | 83.2* | -1.7 | 1.5 | 0.6
Cc1onc(-c2ccccc2Cl)c1C(=O)OCC(=O)N1CCCc2ccccc21 | 93.5* | 0 | 95.8* | . | . | 0.1
O=C(CN1C(=O)c2ccccc2C1=O)N1CCCCC1 | -10.8 | 1.2 | -22.8 | 2.8 | -4.3 | 1.1
CCCCn1nnnc1SCC(=O)Nc1ccc2c(c1)OCCO2 | 67.2* | 0.4 | 59.4* | -20.0 | 19.0 | 0.3
c1ccc(CC2CCN(C3=Nc4cccc5cccc3c45)CC2)cc1 | 86.7* | 1 | -4.1 | 1.3 | -3.2 | 0.1
CCOc1ccccc1Oc1coc2cc(OC(=O)c3ccco3)ccc2c1=O | 11.3 | 0.5 | 45.4 | 10.2 | -16.3 | 0.9
Cc1ccc2nc(C)c(C)nc2c1N | 77.4* | 0.9 | 14.5 | 16.3 | -14.2 | 0.2
Cc1ccc(NC(=O)CN2C(=O)S/C(=C\c3cc(C)n(C)c3C)C2=O)cc1 | 56.9* | 0.8 | 19.8 | -9.8 | 10.9 | 0.4
COc1cccc(C(=O)CN(C(=O)c2ccc(Cl)c(Cl)c2)N2C(=O)c3ccccc3C2=O)c1 | 29.8 | 0.6 | 40.9 | 6.9 | -5.0 | 0.7
CCN(CC)S(=O)(=O)c1ccc(NC(=O)CN(c2ccc(OC)cc2OC)S(C)(=O)=O)cc1 | 85.9* | 0 | 100.0* | 8.1 | -4.3 | 0.1
O=C(Cn1cnc2ccccc2c1=O)NCCC(=O)Nc1ccc2c(c1)OCCO2 | 14.1 | 0.5 | 51.4* | . | . | 0.9
CC1SCCN1S(=O)(=O)c1ccc2ccccc2c1 (stereo not given) | . | . | . | 11.6 | -9.1 | .
CC(=O)OCC(=O)NCc1ccc2c(c1)OCO2 | 5.3 | 1 | -3.0 | 5.6 | -6.0 | 0.9
CS(=O)(=O)N(CC(=O)NCc1ccncc1)Cc1ccc(Cl)cc1 | 99.1* | 0.1 | 93.7* | 8.3 | -5.6 | 0
COC(=O)c1cc(COc2ccc3oc(C)c(C(=O)OC(C)C)c3c2)c(C)o1 | 88.0* | 0.2 | 84.4* | -3.0 | 3.7 | 0.1
CS(=O)(=O)N(CC(=O)Nc1ccc2c(c1)OCO2)c1ccccc1 | 26.9 | 0.8 | 20.7 | . | . | 0.7
Nc1nonc1-n1nnc(C(=O)c2ccccc2)c1-c1ccccc1 | 98.1* | 0.1 | 90.9* | -4.0 | 4.5 | 0
Cc1nc2ccccc2c(=O)n1C1CCCCCC1 | 58.3* | 0.9 | 13.3 | -11.4 | 11.7 | 0.4
COC(=O)c1cc2occc2n1CC(=O)Nc1ccc(OC)c(OC)c1 | 32.9 | 0.8 | 16.4 | -2.5 | 1.2 | 0.7
Cc1csc(N(C)C(=O)CSc2nnc(COc3cccc4ccccc34)o2)n1 | 20.3 | 1.3 | -32.4 | . | . | 0.8
CCOc1ccc(NC(=O)N(CCCN2CCOCC2)Cc2cccnc2)cc1 | 78.1* | 0.5 | 53.8* | -1.1 | -0.5 | 0.2
SMILES | CYP2C19 inhib | CYP2C9 activ | CYP2C9 inh | sEH activator | sEH inhibitor | CYP2C19 activ
CCOC(=O)c1c(C)[nH]c(C)c1C(=O)COC(=O)[C@@H]1CCCN1S(=O)(=O)c1ccc(Cl)cc1 | 93.4* | 0.2 | 80.0* | -1.5 | 3.8 | 0.1
CCOC(=O)c1cc(NC(=O)N2CCCc3ccccc32)c(C)nc1C | 33.5 | 0.5 | 49.3 | -0.8 | 0.3 | 0.7
Cc1cccc(NC(=S)NN2CCN(C)CC2)c1 | 2.4 | 1 | -3.2 | -7.4 | 7.9 | 1
CC(=O)OCCN1C(=O)c2cccnc2C1=O | -14.7 | 1.2 | -19.9 | -9.4 | 12.1 | 1.1
Cc1ccc(CCN2CC(C(=O)NCCCOC(C)C)CC2=O)cc1 (stereo not given) | -6.5 | 1 | 1.7 | -8.1 | 10.2 | 1.1
CCN1CCN(C(=O)c2ccc3c(c2)N(Cc2ccc(F)cc2)C(=O)c2ccccc2S3=O)CC1 (stereo not given) | . | . | . | -1.4 | 1.1 | .
COc1cc(S(=O)(=O)N(Cc2ccccc2)Cc2ccccn2)ccc1-n1cnnn1 | . | . | . | 16.3 | -12.0 | .
